Results published in PubChem BioAssay (Tox21).
Results filed as inconclusive are left out. Calls of active or inactive are those of the source. Calls come from the whole dose curve.

Experiment: qHTS assay to identify small molecule antagonists of the estrogen receptor alpha (ER-alpha) signaling pathway using the BG1 cell line (AID 743080);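 note: BG1 cells stimulated with 17beta-estradiol alongside compound; nearly all actives have a fitted effect of over 25% in size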
Details: BG1Luc4E2 ERE-luciferase antagonist mode, luminescence; series mostly up to 70.3 µM
Excerpt: National Center for Advancing Translational Sciences [NCATS]
NIH Chemical Genomics Center [NCGC]
U.S. Environmental Protection Agency [EPA]
National Institutes of Environmental Health Sciences [NIEHS]
National Toxicology Program [NTP]
U.S. Food and Drug Administration [FDA]
Estrogen receptor (ER), a nuclear hormone receptor, plays an important role in development, metabolic homeostasis and reproduction. Endocrine disrupting chemicals (EDCs) and their interactions with steroid hormone receptors like ER causes disruption of normal endocrine function. Therefore, it is important to understand the effect of environmental chemicals on the ER signaling pathway. To identify ER antagonists, BG1-Luc-4E2 cell line (provided by Dr. Michael Denison from University of California) has been used to screen the Tox21 10K compound library. BG1Luc4E2 cell line endogenously expresses full-length ER-alpha and is stably transfected with a plasmid containing four estrogen responsive elements (ERE) upstream of a luciferase reporter gene.
Tox21 Assay Protocol Summary:
BG1-Luc-4E2 cells were cultured in phenol red free assay medium containing 10% charcoal stripped FBS for 5 days before the assay was performed. The cells were dispensed at 4,000 cells/4 uL of assay medium per well into white wall/solid-bottom 1536-well plates using a Multidrop Combi (ThermoFisher Scientific, Waltham, MA) dispenser. The assay plates were incubated at a 37C and 5% CO2 for 24 h, and then 23 nL of compounds dissolved in DMSO, positive controls or DMSO only was transferred to the assay plate using a Pintool station (Kalypsys, San Diego, CA), followed by addition of 1 uL of 17beta-estradiol in assay medium using a Flying Reagent Dispenser (Aurora Discovery, San Diego, CA). After the plates were incubated at 37 C and 5% CO2 for 21.5 h, 1 uL of CellTiter-Fluor reagent (Promega, Madison, WI) of measuring cytotoxicity was added using Flying Reagent Dispenser (FRD) to each well. The assay plates were incubated at 37 C and 5% CO2 for additional 30 min and the fluorescence intensity was quantified by a ViewLux plate reader (PerkinElmer, Shelton, CT). For measuring luciferase reporter gene activity, 4 uL of ONE-Glo reagent (Promega) was added to each plate using an FRD and luminescence was quantified by a ViewLux plate reader after 30 min incubation at room temperature.

Row | SMILES | outcome
1 | CSc1ccc(Cl)cc1 | inactive
2 | COc1ccc(N)c(C)c1 | inactive
3 | CC(C)(Oc1ccc(CCNC(=O)c2ccc(Cl)cc2)cc1)C(=O)O | inactive
4 | COCCCN | inactive
5 | O=C(O)c1ccc(S(=O)(=O)N(Cl)Cl)cc1 | inactive
6 | NCCN1CCNCC1 | inactive
7 | CC(=O)OCc1ccco1 | inactive
8 | CC1(C)S[C@@H]2[C@H](NC(=O)COc3ccccc3)C(=O)N2[C@H]1C(=O)O | inactive
9 | CC(=O)c1ccc(O)cc1 | inactive
10 | CCCCCCC=O | inactive
11 | CC(=O)CC(C)(C)O | inactive
12 | OCc1ccccc1 | inactive
13 | CC1(C)CC(N)CC(C)(CN)C1 (stereo not given) | inactive
14 | Cc1ccc([N+](=O)[O-])cc1S(=O)(=O)O | inactive
15 | CCO[Si](CCCN)(OCC)OCC | inactive
16 | CCCCCCCCCCO | inactive
17 | CCc1ccccc1CC | inactive
18 | COc1ccc([N+](=O)[O-])cc1N | inactive
19 | CN(C)c1ccc(O)c2c1C[C@H]1C[C@H]3[C@H](N(C)C)C(=O)C(C(N)=O)=C(O)[C@@]3(O)C(=O)C1=C2O | inactive
20 | CCCCCCCCCCCC(=O)OC | inactive

Row | SMILES | outcome
21 | CC(=O)OCc1ccccc1 | inactive
22 | CC(C)CC(C)O (stereo not given) | inactive
23 | Cc1ccc2ncccc2c1 | inactive
24 | CNC(=O)Oc1ccc2c(c1)[C@]1(C)CCN(C)[C@@H]1N2C | inactive
25 | CNC(=S)N(C)C | inactive
26 | Brc1ccc(Br)c(Br)c1 | inactive
27 | COc1ccc(OC)cc1 | inactive
28 | CCCCCCO | inactive
29 | O=[N+]([O-])c1ccc2nc[nH]c2c1 | inactive
30 | COc1ccc(C)cc1N | inactive
31 | O=C1CCCC1 | inactive
32 | CC(C)(C)c1cc(Cc2cc(C(C)(C)C)c(O)c(C(C)(C)C)c2)cc(C(C)(C)C)c1O | inactive
33 | O=C(O)c1cc2ccccc2cc1O | inactive
34 | CC(=O)CCC=C(C)C | inactive
35 | CCO[Si](CCC#N)(OCC)OCC | inactive
36 | CCNc1cccc(C)c1 | inactive
37 | CCOC(=O)n1ccn(C)c1=S | inactive
38 | CC(C)c1cccc(C(C)C)c1 | inactive
39 | CC(=O)OCCOC(C)=O | inactive
40 | CC(C)OC(=O)COc1ccc(Cl)cc1Cl | inactive
